Test results reported in PubChem BioAssay (Tox21).
Records with an inconclusive call do not appear. Where a call stands in place of a potency, no number is given. Activity calls are given as the source filed them. Unless noted, calls come from the whole dose curve.

Assays:
[1] = Nuclear factor erythroid 2-related factor 2/antioxidant responsive element (Nrf2/ARE) small molecule agonists: qHTS cell viability counter screen in human keratinocytes (AID 1919968; active = well fitted curve in the direction sought with a large enough effect in the repeat runs; an effect the other way counts as inactive or inconclusive; note: nearly all actives have a fitted effect of over 55% in size)
Method in brief: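 Parallel cytotoxicity read: KeratinoSens HaCaT cells, compound treatment 23 h, viability by CellTiter-Fluor fluorescence 1 h post-reagent.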

[2] = Nuclear factor erythroid 2-related factor 2/antioxidant responsive element (Nrf2/ARE) small molecule agonists: luciferase reporter gene qHTS assay in human keratinocytes (AID 1919969); note: nearly all actives have a fitted effect of over 35% in size; note: potency is the fitted concentration of half-maximal effect
[3] = biological target: Gonadotropin-releasing hormone receptor (Homo sapiens) (UniProt P30968); assay: Human gonadotropin-releasing hormone receptor (GnRHR) small molecule agonists, calcium flux assay in GnRHR-HEK293 cells (AID 1920063); note: nearly all actives have a fitted effect of over 35% in size; note: potency is the fitted concentration of half-maximal effect
Sequence of Gonadotropin-releasing hormone receptor (Homo sapiens) (P30968 whole entry, looked up): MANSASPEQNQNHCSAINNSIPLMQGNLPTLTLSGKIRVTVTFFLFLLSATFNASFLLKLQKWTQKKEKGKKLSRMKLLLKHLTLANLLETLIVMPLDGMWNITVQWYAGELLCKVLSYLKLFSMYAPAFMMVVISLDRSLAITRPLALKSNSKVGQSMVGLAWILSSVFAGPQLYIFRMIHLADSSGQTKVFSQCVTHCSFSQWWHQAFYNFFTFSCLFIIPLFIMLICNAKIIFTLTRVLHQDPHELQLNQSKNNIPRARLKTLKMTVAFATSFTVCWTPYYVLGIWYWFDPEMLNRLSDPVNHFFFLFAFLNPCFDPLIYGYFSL
Method in brief: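 Calcium flux, agonist mode, human GnRHR stably integrated in HEK293; dye 1 h at 37 C before compound; Ex/Em=480/540 kinetic read, 3 min; 15 concentrations, triplicate.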

[4] = biological target: KiSS-1 receptor (Homo sapiens) (UniProt Q969F8); assay: Human kisspeptin (KISS1R) small molecule agonists, calcium flux assay in KISS1R-HEK293 cells (AID 1920064; active = well fitted curve in the direction sought with a large enough effect in the repeat runs; an effect the other way counts as inactive or inconclusive)
Sequence of KiSS-1 receptor (Homo sapiens) (Q969F8 whole entry, looked up): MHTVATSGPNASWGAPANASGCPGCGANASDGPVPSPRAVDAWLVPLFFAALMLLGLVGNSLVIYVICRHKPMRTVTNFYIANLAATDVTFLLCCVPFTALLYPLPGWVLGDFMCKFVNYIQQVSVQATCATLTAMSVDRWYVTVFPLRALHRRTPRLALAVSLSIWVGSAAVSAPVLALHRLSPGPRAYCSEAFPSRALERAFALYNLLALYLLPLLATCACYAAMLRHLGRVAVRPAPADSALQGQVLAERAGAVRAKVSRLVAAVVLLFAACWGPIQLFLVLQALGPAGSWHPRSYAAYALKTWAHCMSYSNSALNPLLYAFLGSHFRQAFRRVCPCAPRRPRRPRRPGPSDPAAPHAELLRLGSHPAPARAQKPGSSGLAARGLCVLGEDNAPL
Method in brief: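 Triplicate 15-concentration series were applied to dye-loaded human KISS1R HEK293 cells, and agonist-evoked calcium fluorescence was captured for 3 min.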

[5] = G protein-coupled receptor (GPCR) small molecule agonists, calcium flux assay: HEK293 wild type cell line counter screen (AID 1920065)
Method in brief: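 Non-specific calcium responders were flagged by adding DMSO-dissolved compounds to dye-loaded cells and reading 480/540 nm fluorescence each second for 3 min; ATP served as positive control.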

[6] = p53 small molecule agonists, cell-based qHTS assay with human liver microsomes (AID 1963577); note: potency is the fitted concentration of half-maximal effect
Method in brief: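 p53RE-bla cells, 4,000/well, compound added after 5 h, with human liver microsomes 0.5 mg/mL and NADPH 0.5 mg/mL final; 16 h at 37 C, then LiveBLAzer 2 h RT, fluorescence.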

[7] = p53 small molecule agonists, cell-based qHTS assay with rat liver microsomes (AID 1963578)
Method in brief: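 p53RE-bla cells, 4,000/well, pre-incubated 5 h, then given compounds plus rat liver microsomes (0.5 mg/mL final) and NADPH (0.5 mg/mL final). Incubation 16 h at 37 C; beta-lactamase reporter read by LiveBLAzer fluorescence after 2 h at room temperature.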

[8] = p53 small molecule agonists, cell-based qHTS assay with rat liver microsomes: qHTS cell viability counter screen (AID 1963580); note: nearly all actives have a fitted effect of over 45% in size
Method in brief: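 After the beta-lactamase ratio was read, CellTiter-Glo was added to the same wells and luminescence measured at 30 min; cells had been treated 16 h at 37 C with compounds, rat liver microsomes and NADPH (0.5 mg/mL final each).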

[9] = p53 small molecule agonists, cell-based qHTS assay (AID 1963582; active = well fitted activation curve with a large enough effect in the signal ratio in the repeat runs, not every such curve was filed as active; the % refers to the signal ratio)
Method in brief: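 Beta-lactamase reporter cells (p53RE-bla) treated with compounds for 16 h at 37 C; FRET substrate, 2 h, room temperature; fluorescence intensity.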

[10] = biological target: 5-hydroxytryptamine receptor 2A (Homo sapiens) (UniProt P28223); assay: 5-hydroxytryptamine receptor 2A (HTR2A) small molecule antagonists, cell-based qHTS assay (AID 1963586); note: nearly all actives have a fitted effect of over 45% in size
Sequence of 5-hydroxytryptamine receptor 2A (Homo sapiens) (P28223 whole entry, looked up): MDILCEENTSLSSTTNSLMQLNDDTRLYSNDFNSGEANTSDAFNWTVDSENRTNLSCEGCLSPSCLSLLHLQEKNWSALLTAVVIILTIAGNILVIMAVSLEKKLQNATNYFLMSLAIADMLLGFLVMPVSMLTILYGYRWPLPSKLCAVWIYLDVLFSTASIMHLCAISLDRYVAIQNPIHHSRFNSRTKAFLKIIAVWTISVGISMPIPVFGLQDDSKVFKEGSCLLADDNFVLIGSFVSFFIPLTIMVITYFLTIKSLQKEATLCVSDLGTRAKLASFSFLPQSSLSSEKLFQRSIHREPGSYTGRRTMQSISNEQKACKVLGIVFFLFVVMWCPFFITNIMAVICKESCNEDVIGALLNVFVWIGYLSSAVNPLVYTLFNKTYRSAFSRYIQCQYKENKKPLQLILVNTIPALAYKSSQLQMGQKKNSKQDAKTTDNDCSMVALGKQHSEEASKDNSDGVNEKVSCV
Method in brief: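 CHO cells stably expressing human HTR2A were plated for 18 h at 37 C, then loaded with calcium dye for 1 h. Compounds were preincubated 5 min at room temperature before DOI (4 nM solution) was added. Kinetic fluorescence was read for 3 min.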

[11] = biological target: 5-hydroxytryptamine receptor 2A (Homo sapiens) (UniProt P28223); assay: 5-hydroxytryptamine receptor 2A (HTR2A) small molecule agonists, cell-based qHTS assay (AID 1963587); note: nearly all actives have a fitted effect of over 30% in size
Method in brief: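 CHO cells stably expressing human HTR2A, plated 18 h, loaded with calcium dye 1 h at 37 C. Agonist mode: compounds added and intracellular calcium fluorescence recorded kinetically for 2 min at 1 sec intervals.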

[12] = biological target: Muscarinic acetylcholine receptor M1 (Homo sapiens) (UniProt P11229); assay: Cholinergic receptor muscarinic 1 (CHRM1) small molecule antagonists, cell-based qHTS assay (AID 1963588); note: nearly all actives have a fitted effect of over 40% in size; note: potency is the fitted concentration of half-maximal effect
Sequence of Muscarinic acetylcholine receptor M1 (Homo sapiens) (P11229 whole entry, looked up): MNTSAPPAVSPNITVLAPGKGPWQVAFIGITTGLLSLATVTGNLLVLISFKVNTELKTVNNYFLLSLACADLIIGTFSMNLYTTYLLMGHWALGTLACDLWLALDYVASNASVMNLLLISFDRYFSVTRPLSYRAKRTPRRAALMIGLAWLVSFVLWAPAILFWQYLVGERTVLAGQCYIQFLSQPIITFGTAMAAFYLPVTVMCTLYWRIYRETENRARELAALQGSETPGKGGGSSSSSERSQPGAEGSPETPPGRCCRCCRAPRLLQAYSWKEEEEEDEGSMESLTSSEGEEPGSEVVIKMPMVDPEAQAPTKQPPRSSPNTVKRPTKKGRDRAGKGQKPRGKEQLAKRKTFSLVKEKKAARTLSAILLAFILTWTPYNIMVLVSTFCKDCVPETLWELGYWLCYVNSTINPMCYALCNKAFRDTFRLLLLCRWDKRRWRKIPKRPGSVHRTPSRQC
Method in brief: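 Compounds were tested at 15 concentrations in three independent runs. Dye-loaded CHRM1-CHO cells were exposed 5 min at room temperature before stimulation by acetylcholine added at 50nM. Intracellular calcium was read kinetically on FDSS for 3 min.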

[13] = biological target: Muscarinic acetylcholine receptor M1 (Homo sapiens) (UniProt P11229); assay: Cholinergic receptor muscarinic 1 (CHRM1) small molecule agonists, cell-based qHTS assay (AID 1963589); note: nearly all actives have a fitted effect of over 35% in size
Method in brief: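 qHTS, 15-point titration, 3 independent runs: compounds pin-transferred onto dye-loaded CHRM1-CHO cells (human M1), calcium fluorescence followed every second to detect agonism.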

[14] = cAMP Responsive Elements (CRE) small molecule agonists, cell-based qHTS assay (AID 1963590)
Method in brief: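 Quantitative HTS for CRE agonists: HEK 293T CRE-bla cells, overnight plating, 3 h compound incubation at 37 C/5% CO2, then 2 h room-temperature LiveBLAzer B/G FRET substrate loading.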

[15] = biological target: Beta-2 adrenergic receptor (Homo sapiens) (UniProt P07550); assay: Adrenergic beta2 receptor (ADRB2) small molecule antagonists, cell-based qHTS assay (AID 1963592); note: series mostly up to about 92 µM; nearly all actives have a fitted effect of over 50% in size
Sequence of Beta-2 adrenergic receptor (Homo sapiens) (P07550 whole entry, looked up): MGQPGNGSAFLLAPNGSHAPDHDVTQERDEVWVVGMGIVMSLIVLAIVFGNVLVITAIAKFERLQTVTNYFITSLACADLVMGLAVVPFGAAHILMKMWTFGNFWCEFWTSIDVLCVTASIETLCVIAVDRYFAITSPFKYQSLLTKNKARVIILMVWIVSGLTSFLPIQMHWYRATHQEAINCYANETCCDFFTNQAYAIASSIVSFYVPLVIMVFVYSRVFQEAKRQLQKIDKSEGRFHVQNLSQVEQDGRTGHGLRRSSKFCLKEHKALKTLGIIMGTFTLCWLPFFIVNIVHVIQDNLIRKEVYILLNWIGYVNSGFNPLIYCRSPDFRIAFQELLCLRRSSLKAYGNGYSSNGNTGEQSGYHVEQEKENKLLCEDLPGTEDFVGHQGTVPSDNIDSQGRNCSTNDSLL
Method in brief: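 Assay format: CHO-ADRB2 cells, 18-20hr seeding at 37C/5% CO2, then compound plus 1nM isoproterenol agonist mix for 0.5hr RT. Homogeneous time-resolved fluorescence cAMP detection after 1hr, expressed as 665/615 nm ratio.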

[16] = biological target: D(2) dopamine receptor (Homo sapiens) (UniProt P14416); assay: Dopamine D2 receptor (DRD2) small molecule agonists, cell-based qHTS assay (AID 1963594); note: nearly all actives have a fitted effect of over 35% in size; note: potency is the fitted concentration of half-maximal effect
Sequence of D(2) dopamine receptor (Homo sapiens) (P14416 whole entry, looked up): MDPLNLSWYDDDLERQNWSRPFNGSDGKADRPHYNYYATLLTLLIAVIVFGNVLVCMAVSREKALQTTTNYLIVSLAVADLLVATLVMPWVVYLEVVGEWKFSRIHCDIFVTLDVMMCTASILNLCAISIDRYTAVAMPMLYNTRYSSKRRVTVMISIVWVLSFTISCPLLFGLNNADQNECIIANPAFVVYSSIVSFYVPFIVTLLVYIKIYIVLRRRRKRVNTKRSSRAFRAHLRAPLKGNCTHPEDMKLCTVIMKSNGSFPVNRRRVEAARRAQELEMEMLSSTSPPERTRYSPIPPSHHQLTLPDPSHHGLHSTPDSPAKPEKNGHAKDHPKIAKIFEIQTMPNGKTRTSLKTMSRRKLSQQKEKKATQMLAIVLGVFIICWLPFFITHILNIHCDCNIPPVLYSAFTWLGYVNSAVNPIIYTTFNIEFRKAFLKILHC
Method in brief: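 HEK293 cells stably expressing human DRD2, pre-treated with PDE inhibitor Ro20-1724 (0.1 mM final) and compound 10 min at room temperature, then stimulated with NKH477 (200nM […]) for 30 min. cAMP read by HTRF (665/620 nm).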

[17] = biological target: D(2) dopamine receptor (Homo sapiens) (UniProt P14416); assay: Dopamine D2 receptor (DRD2) small molecule antagonists, cell-based qHTS assay (AID 1963595; active = well fitted inhibition curve with a large enough effect in the signal ratio in the repeat runs, with a control signal flat; the % refers to the signal ratio; note: potency is the fitted concentration of half-maximal effect)
Method in brief: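 HEK293 cells stably expressing DRD2 were preincubated with 0.1 mM Ro20-1724, then with compound for 10 min at room temperature. Cells were stimulated with 200 nM NKH477 plus 12 nM quinpirole for 30 min, and cAMP was read by HTRF.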

[18] = p53 small molecule agonists, cell-based qHTS assay with human liver microsomes: qHTS cell viability counter screen (AID 1963579); note: nearly all actives have a fitted effect of over 45% in size; note: potency is the fitted concentration of half-maximal effect
Method in brief: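 p53RE-bla cells, 4,000/well, dosed 5 hours after plating, with human liver microsomes (0.5 mg/mL final) plus NADPH (0.5 mg/mL final), 16 hours at 37 C. Viability read as CellTiter-Glo luminescence after 30 min at room temperature.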

[19] = p53 small molecule agonists, cell-based qHTS assay: qHTS cell viability counter screen (AID 1963581); note: nearly all actives have a fitted effect of over 45% in size
Method in brief: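 Multiplexed with the reporter read, a CellTiter-Glo step (30 min, room temperature) gauges ATP-based viability of HCT-116 p53RE-bla cells after 16 h compound incubation at 37 C.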

[20] = cAMP Responsive Elements (CRE) small molecule antagonists, cell-based qHTS assay (AID 1963591; active = well fitted inhibition curve with a large enough effect in the signal ratio in the repeat runs, not every such curve was filed as active; the % refers to the signal ratio)
Method in brief: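 Fluorescence intensity from cleaved LiveBLAzer B/G substrate (2 h, room temperature) quantified CRE-bla activity in HEK 293T cells exposed 3 h to compound with 0.25 uM final NKH477.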

CN1[C@@H]2CC[C@H]1CC(O)C2 (stereo partly drawn)
Potency [1]: inactive | Potency [2]: inactive | Potency [3]: inactive | Potency [4]: inactive | Potency [5]: inactive | Potency [6]: inactive | Potency [7]: inactive | Potency [8]: inactive | Potency [9]: inactive | Potency [10]: inactive | Potency [11]: inactive | Potency [12]: inactive | Potency [13]: inactive | Potency [14]: inactive | Potency [15]: inactive | Potency [16]: inactive | Potency [17]: inactive

CCOc1cc(OP(=S)(OC)OC)nc(CC)n1
Potency [1]: inactive | Potency [2]: inactive | Potency [3]: inactive | Potency [4]: inactive | Potency [5]: inactive | Potency [7]: inactive | Potency [18]: inactive | Potency [8]: inactive | Potency [19]: inactive | Potency [9]: inactive | Potency [10]: inactive | Potency [11]: inactive | Potency [12]: inactive | Potency [13]: inactive | Potency [14]: inactive | Potency [20]: inactive | Potency [15]: inactive | Potency [16]: inactive | Potency [17]: inactive

C(COCC1CO1)OCC1CO1 (stereo not drawn)
Potency [1]: inactive | Potency [2]: 68.6 µM (active) | Potency [3]: inactive | Potency [4]: inactive | Potency [5]: inactive | Potency [6]: inactive | Potency [18]: 32.4 µM (active) | Potency [19]: inactive | Potency [9]: inactive | Potency [10]: inactive | Potency [11]: inactive | Potency [12]: inactive | Potency [13]: inactive | Potency [14]: inactive | Potency [20]: inactive | Potency [15]: inactive | Potency [17]: inactive

CO/N=C(/C(=O)OC)c1ccccc1COc1ccccc1C
Potency [1]: inactive | Potency [2]: inactive | Potency [3]: inactive | Potency [4]: inactive | Potency [5]: inactive | Potency [6]: inactive | Potency [18]: inactive | Potency [8]: inactive | Potency [19]: inactive | Potency [10]: inactive | Potency [11]: inactive | Potency [12]: inactive | Potency [13]: inactive | Potency [15]: inactive | Potency [17]: inactive

CCCCOC(=O)[C@@H](C)Oc1ccc(Oc2ccc(C#N)cc2F)cc1
Potency [1]: inactive | Potency [2]: inactive | Potency [3]: inactive | Potency [4]: inactive | Potency [5]: inactive | Potency [6]: inactive | Potency [18]: inactive | Potency [8]: inactive | Potency [19]: inactive | Potency [10]: inactive | Potency [11]: inactive | Potency [12]: 1.66 µM (active) | Potency [13]: inactive | Potency [15]: inactive | Potency [17]: inactive

Cc1ccccc1OP(=O)(Oc1ccccc1C)Oc1ccccc1C
Potency [1]: inactive | Potency [2]: 48.8 µM (active) | Potency [3]: inactive | Potency [4]: inactive | Potency [5]: inactive | Potency [6]: 1.83 µM (active) | Potency [8]: inactive | Potency [19]: inactive | Potency [10]: inactive | Potency [11]: inactive | Potency [12]: inactive | Potency [13]: inactive | Potency [20]: inactive | Potency [15]: inactive | Potency [16]: inactive

CCCCCl
Potency [1]: inactive | Potency [2]: inactive | Potency [3]: inactive | Potency [4]: inactive | Potency [5]: inactive | Potency [6]: inactive | Potency [18]: inactive | Potency [8]: inactive | Potency [9]: inactive | Potency [10]: inactive | Potency [11]: inactive | Potency [12]: inactive | Potency [13]: inactive | Potency [15]: inactive | Potency [17]: inactive

CCCCc1ccc(O)cc1
Potency [1]: inactive | Potency [2]: inactive | Potency [3]: inactive | Potency [4]: inactive | Potency [5]: inactive | Potency [6]: inactive | Potency [18]: inactive | Potency [19]: inactive | Potency [9]: inactive | Potency [10]: inactive | Potency [11]: inactive | Potency [16]: inactive | Potency [17]: inactive

CNCC(=O)c1ccc(O)c(O)c1
Potency [1]: inactive | Potency [2]: inactive | Potency [3]: 5.35 µM (active) | Potency [4]: inactive | Potency [5]: inactive | Potency [7]: inactive | Potency [18]: inactive | Potency [8]: inactive | Potency [19]: inactive | Potency [9]: inactive | Potency [10]: inactive | Potency [11]: inactive | Potency [12]: inactive | Potency [13]: inactive | Potency [20]: inactive | Potency [16]: 26.6 µM (active) | Potency [17]: 26.6 µM (active)

CNNC
Potency [1]: inactive | Potency [2]: inactive | Potency [3]: inactive | Potency [4]: inactive | Potency [5]: inactive | Potency [6]: inactive | Potency [18]: inactive | Potency [8]: inactive | Potency [19]: inactive | Potency [9]: inactive | Potency [11]: inactive | Potency [12]: inactive | Potency [13]: inactive | Potency [15]: inactive | Potency [16]: inactive | Potency [17]: inactive

CCCOc1nn(C(=O)NS(=O)(=O)c2ccccc2C(=O)OC)c(=O)n1C
Potency [1]: inactive | Potency [2]: 68.3 µM (active) | Potency [3]: inactive | Potency [4]: inactive | Potency [5]: inactive | Potency [7]: inactive | Potency [18]: inactive | Potency [8]: inactive | Potency [19]: inactive | Potency [9]: inactive | Potency [10]: inactive | Potency [11]: inactive | Potency [12]: inactive | Potency [13]: inactive | Potency [14]: inactive | Potency [20]: inactive | Potency [15]: inactive | Potency [16]: inactive | Potency [17]: inactive

O=[N+]([O-])c1ccc2c3c(cccc13)CC2
Potency [1]: inactive | Potency [2]: inactive | Potency [3]: inactive | Potency [4]: inactive | Potency [5]: inactive | Potency [6]: inactive | Potency [18]: inactive | Potency [19]: inactive | Potency [10]: inactive | Potency [11]: inactive | Potency [13]: inactive | Potency [14]: inactive | Potency [15]: inactive | Potency [16]: inactive | Potency [17]: inactive

CCOC(=O)COc1ccc(Cl)cc1Cl
Potency [1]: inactive | Potency [2]: inactive | Potency [3]: inactive | Potency [4]: inactive | Potency [5]: inactive | Potency [6]: inactive | Potency [18]: inactive | Potency [8]: inactive | Potency [19]: inactive | Potency [9]: inactive | Potency [10]: inactive | Potency [12]: inactive | Potency [13]: inactive | Potency [20]: inactive | Potency [15]: inactive | Potency [16]: inactive | Potency [17]: inactive

CC(C)N(C(=O)COc1nnc(C(F)(F)F)s1)c1ccc(F)cc1
Potency [1]: inactive | Potency [2]: inactive | Potency [3]: inactive | Potency [4]: inactive | Potency [5]: inactive | Potency [7]: inactive | Potency [18]: inactive | Potency [8]: inactive | Potency [19]: inactive | Potency [9]: inactive | Potency [10]: inactive | Potency [11]: inactive | Potency [12]: inactive | Potency [13]: inactive | Potency [14]: inactive | Potency [15]: inactive | Potency [16]: inactive | Potency [17]: inactive
